Screening results as filed in PubChem BioAssay.
Rows were chosen to be rich in hits. Some 2.7% of all compounds tested hit in one or more screens of this group.
NadD inh – inhibitors of S. aureus NadD, primary screen, biochemical, colorimetric, uHTS | Nicotinate-nucleotide adenylyltransferase NadD (Staphylococcus aureus N315) | purified NadD enzyme, colorimetric absorbance read-out | inhibition, % at 20 µM | 0.78% of 360,000 active | AID 602399, 2012; in the data active means inhibition above about 26%
bovine MsrA act – bovine MsrA enzyme activators, primary screen, biochemical, absorbance, HTS; purified bovine MsrA, absorbance read-out; activation, % at 10.6 µM; AID 602163, 2012; Methionine sulfoxide reductase A (Bos taurus); 0.3% of 360,000 active; in the data active means activation above about 7.5%;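 further: 0% = vehicle and 100% = reference activator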
MsrA inh – bovine MsrA enzyme inhibitors, primary screen, biochemical, absorbance, HTS. Methionine sulfoxide reductase A (Bos taurus). purified bovine MsrA, absorbance read-out. inhibition, % at 15.5 µM. 0.75% of 360,000 active. AID 651718, 2012; in the data active means inhibition above about 4.5%;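 further: 0% = vehicle wells with enzyme and 100% = reference inhibitor wells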
rCAG RNA binder – binders of r(CAG) RNA repeats, primary screen, biochemical, fluorescence; r(CAG) RNA repeat, TO-PRO-1 dye displacement fluorescence; 1.3% of 370,000 active; inhibition, % at 3 µM; AID 651821, 2012;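 active means inhibition above the plate cutoff, the mean of all test compounds on that plate plus 3 SD, cut at about 35% in these data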;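 further: 0% = DMSO alone and 100% = 100 µM mitoxantrone as full dye displacement; higher means more dye released from RNA so lower well fluorescence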
MsrA activ conf – bovine MsrA activators, retest, confirmation, biochemical, absorbance, HTS; shares compounds with bovine MsrA act; purified bovine MsrA, absorbance read-out; activation, % at 10.6 µM; 12% of 1,000 active; AID 602270, 2012; in the data active means activation above about 4%;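 further: enzyme coupled to thioredoxin and thioredoxin reductase with NADPH; 0% = vehicle wells and 100% = reference activator wells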
Active calls of the source: *; . = not tested or not shown.

SMILES	NadD inh	bovine MsrA act	MsrA inh	rCAG RNA binder	MsrA activ conf
Cc1cccc(OCCCC(=O)NNC(=O)c2ccccn2)c1	-1	-2	-1	4	.
O=[N+]([O-])c1ccc2[nH]c(=S)[nH]c2c1	5	2	3	3	.
COc1ccc(NS(=O)(=O)c2cc(NC(=O)c3ccc(F)cc3)ccc2OC)cc1	-9	9.7*	-1	2	0
CCCCn1c(N)c(N(C(=O)CSc2nnnn2-c2ccc(C)cc2)C2CCCC2)c(=O)[nH]c1=O	8	-7	0	4	.
Cc1ccc(C(c2cc(Cl)c3cccnc3c2O)N2CCN(C)CC2)cc1 (centres undefined)	5	-5	.	.	.
O=C(c1ccoc1)N1CCN(c2cc(-c3ccccc3)nc3cc(-c4ccccc4)nn23)CC1	17	-7	-2	13	.
COc1cccc(-c2cc(C(F)(F)F)n3nc(N)nc3n2)c1	3	14*	3	-2	-3
CCCS(=O)(=O)N1CCCC(C(=O)N2CCC(Cc3ccccc3)CC2)C1 (centres undefined)	4	7.7*	-1	-7	0
CC1CS(=O)(=O)CCN1N=Cc1ccc([N+](=O)[O-])o1 (centres undefined)	-3	10*	0	0	-2
CN1CCN(C(c2ccccn2)c2cc(Cl)c3cccnc3c2O)CC1 (centres undefined)	-1	18*	2	2	-2
CC[C@H](C)Cc1cn([C@@H](CCCN=C(N)N)C(=O)NCCCCCCCCCCC(=O)N2CCNCC2)nn1	-4	-6	-2	8	.
CCN(CC)S(=O)(=O)c1ccc(N2CCCCC2)c(NC(=O)/C=C/c2ccc(OC)c(OC)c2)c1	11	15*	2	10	3
COCc1cc(C)nc(OCC(=O)N/N=C/c2ccc(O)cc2)c1C#N	0	-2	0	1	.
CCc1nc2c(OCCOc3ccccc3)cccn2c1N(C)C(=O)C1CC1	1	0	.	.	.
CCCCOC(=O)CCn1c(=S)oc2ccccc21	-7	21*	-1	-2	-2
COCCCNC(=O)c1cc2cc(Br)ccc2oc1=O	-3	-2	0	0	.
Cc1ccc(C)c(N2CCN(S(=O)(=O)c3c(C(=O)N4CCCCC4)c(C)n(C)c3C)CC2)c1	-5	8.2*	1	-3	-2
CCOC(=O)c1cnc2nc(COc3ccccc3)[nH]n2c1=O	0	12*	-1	3	-3
O=C(OCC(=O)c1c[nH]c2ccccc12)c1ccc([N+](=O)[O-])s1	-6	16*	4	12	6.6*
O=C(C1CCCCC1)N1C[C@@H](n2cc(-c3ccc(F)cc3)nn2)[C@H](O)C[C@@H]1c1ccc(Cl)cc1	0	-3	-1	4	.
O=C(NNC(=O)c1ccc(O)cc1O)c1ccc(-c2ccccc2)cc1	3	0	0	13	.
Cc1[nH]c(C)c2c(=O)n(Cc3ccc(Cl)cc3)ncc12	-3	14*	0	1	-1
FC(F)(F)c1ccc(CN2C[C@@H]3C(c4ccccc4)C4(c5cccnc5)CC3(C4)[C@H]2c2ccccc2)cc1 (some centres undefined)	25	2	-1	2	.
Cc1cccc(NC(=O)C2(C)CC3c4ccccc4C2c2ccccc23)c1 (centres undefined)	-6	8.9*	0	1	0
CCOC(=O)C1CCN(S(=O)(=O)c2cc(C(=O)N3CCCCC3)ccc2OC)CC1	-5	-3	-1	-4	.
SMILES	NadD inh	bovine MsrA act	MsrA inh	rCAG RNA binder	MsrA activ conf
O=C(CCCCCn1c(=S)[nH]c2ccc(N3CCOCC3)cc2c1=O)NCc1cccc(Cl)c1	2	-6	-2	1	.
CCOc1cc(/C=C/c2nc3ccccc3c(=O)[nH]2)ccc1O	-7	1	1	3	.
CC1(C)Cc2c(cnn2-c2cccc(F)c2)C(NC(=O)CSc2ccccn2)C1 (centres undefined)	-1	-1	0	3	.
CC1COc2ccccc2N1C(=O)c1ccc(Cl)cc1 (centres undefined)	-5	9.0*	0	-4	-5
CC(=O)c1cccc(-c2ccnc3c2CC(C(=O)Nc2ccc4c(c2)OCO4)O3)c1 (centres undefined)	2	-1	0	1	.
Cn1c(NCc2ccccc2F)nc2cc(-c3cccc(Cl)c3)sc2c1=O	16	-3	-1	6	.
CCCn1c(SCC(=O)Nc2cc(S(=O)(=O)N(C)C)ccc2OC)n[nH]c1=O	-5	-1	-1	-1	.
